Screening data (PubChem BioAssay)
Sampled rows, rich in hits. Any-hit rate of the full collection: about 3.9%.
CF NFkB block: blocks PAF-induced NF-kB reporter in cystic fibrosis cells; KKLEB NF-kB-GFP reporter, GFP fluorescence overnight; inhibition, % at 5 µM; actives 0.86% (n = 360,000); AID 588850;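 active = at least 50% inhibition at 5 µM, scaled per plate between neutral and stimulator controls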;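 note: PAF is a Pseudomonas aeruginosa culture filtrate used as stimulus; plate controls were PAF-stimulated DMSO wells for no effect and unstimulated DMSO wells for full effect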
TROY signal inh: inhibitors of TROY-dependent NF-kB signaling | Q293 LMP1-TROYcd NF-kB luciferase reporter, 4 h | inhibition, % at 10 µM | actives 0.98% (n = 360,000);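 active = compounds whose plate-normalised and pattern-corrected inhibition of the luciferase reporter signal at the single screening dose is 50% or more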
HIF-2a block: inhibitors of HIF-2a | 786-0 RCC cells HIF-2a reporter, luciferase luminescence, overnight | inhibition, % at 18.8 µM | actives 0.72% (n = 360,000) | AID 624352;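 active = inhibition of the luminescence signal of 40% or more relative to plate controls, in a single-dose primary screen at 18.75 µM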
TWEAK Fn14 block: inhibitors of TWEAK-Fn14 interaction signaling | inhibition, % at 10 µM | actives 2% (n = 360,000) | TWEAK-stimulated Fn14 reporter cells, luciferase luminescence, 8 h | AID 1159606; in the data active = inhibition above about 50%
Peg3 promoter: Peg3 promoter activity inhibition; inhibition, % at 20 µM; HeLa PEG-Prom luciferase reporter, luminescence, overnight; actives 1.7% (n = 360,000);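 active = inhibition of at least 50% at 20 µM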
KKLEB cytotox: counter-screen for CF NF-kB inhibitors: cytotoxicity | KKLEB CF airway cells viability, ATPlite luminescence, overnight; stronger effect = lower value; cells stimulated with P. aeruginosa culture filtrate | activity change (cytotoxicity), % at 5 µM | actives 0.36% (n = 360,000) | AID 602141;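 active = corrected activity change at or below -50% at 5 µM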
CF NFkB inh conf: CF NF-kB inhibition confirmation, single concentration; inhibition, % at 5 µM; actives 64% (n = 1,300); shares compounds with CF NFkB block; KKLEB CF airway cells, PAF-induced NF-kB-GFP fluorescence, overnight; in the data active = inhibition above about 40%;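 note: stimulus PAF is a Pseudomonas aeruginosa filtrate and not platelet activating factor; plate controls were DMSO wells with stimulus for no effect and unstimulated DMSO wells for full effect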
Mdm2-MdmX confirm: confirmation of inhibitors of human Mdm2/MdmX interaction, set 2. shares compounds with HIF-2a block. SaOS-2 split-luciferase Mdm2/MdmX complementation, luminescence. inhibition, % at 8 µM. actives 99% (n = 740). AID 504601;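 active = mean inhibition of the luminescence signal across two replicates at or above 26 percent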
Target sequence (O15151 whole entry, looked up): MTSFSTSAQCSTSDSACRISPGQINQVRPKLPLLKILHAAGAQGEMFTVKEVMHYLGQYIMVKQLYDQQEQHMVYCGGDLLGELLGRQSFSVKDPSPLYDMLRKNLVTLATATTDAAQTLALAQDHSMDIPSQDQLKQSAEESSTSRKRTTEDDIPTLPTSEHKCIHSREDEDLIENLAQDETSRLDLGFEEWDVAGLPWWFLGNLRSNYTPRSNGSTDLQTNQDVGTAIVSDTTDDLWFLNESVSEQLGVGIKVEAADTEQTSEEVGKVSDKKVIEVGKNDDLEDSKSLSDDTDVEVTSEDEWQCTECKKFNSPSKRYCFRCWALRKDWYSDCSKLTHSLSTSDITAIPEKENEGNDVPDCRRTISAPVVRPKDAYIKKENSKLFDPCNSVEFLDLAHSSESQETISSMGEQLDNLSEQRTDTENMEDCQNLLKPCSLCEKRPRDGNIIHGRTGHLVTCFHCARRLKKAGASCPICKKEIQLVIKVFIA
Target sequence (Q00987 whole entry, looked up): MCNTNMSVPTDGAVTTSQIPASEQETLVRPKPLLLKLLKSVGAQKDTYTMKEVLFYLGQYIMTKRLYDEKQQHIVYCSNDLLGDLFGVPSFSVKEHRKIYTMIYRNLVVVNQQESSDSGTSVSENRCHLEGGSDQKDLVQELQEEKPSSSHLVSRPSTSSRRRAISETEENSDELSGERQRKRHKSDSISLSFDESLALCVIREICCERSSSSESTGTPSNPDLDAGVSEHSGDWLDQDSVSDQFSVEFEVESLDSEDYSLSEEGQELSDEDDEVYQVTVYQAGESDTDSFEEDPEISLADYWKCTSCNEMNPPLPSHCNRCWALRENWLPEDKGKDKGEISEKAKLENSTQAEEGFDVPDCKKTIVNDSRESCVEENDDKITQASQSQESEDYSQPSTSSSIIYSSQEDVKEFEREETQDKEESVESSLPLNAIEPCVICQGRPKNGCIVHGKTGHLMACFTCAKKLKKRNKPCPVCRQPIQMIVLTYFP
HIF-2a inh conf: HIF-2a inhibition, single concentration confirmation | shares compounds with HIF-2a block | 786-0 RCC cells, HIF-2a luciferase reporter luminescence, overnight | inhibition, % at 18.8 µM | actives 56% (n = 1,800) | AID 651580;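 active = mean inhibition across four replicates of at least 40 percent at the single tested concentration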
HIF-1a cs: inhibits HIF-1a reporter, a counter-screen for HIF-2a inhibitors; MiaPaCa-2 HIF-1a luciferase reporter, desferoxamine, overnight; actives 72% (n = 1,800); inhibition, % at 18.8 µM; shares compounds with HIF-2a block;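 active = mean inhibition of the reporter signal across four replicates at the single tested dose of 50% or more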
An asterisk follows results filed as active; / = no result given.

SMILES	CF NFkB block	TROY signal inh	HIF-2a block	TWEAK Fn14 block	Peg3 promoter	KKLEB cytotox	CF NFkB inh conf	others
N=c1n(CC(=O)O)c2ccccc2n1Cc1ccccc1Cl	-6	5	6	-3	16	3	/
COc1ccccc1-c1cc(C(F)(F)F)nc(S(C)(=O)=O)n1	69*	53*	78*	19	105*	-47	40*	Mdm2-MdmX confirm=102*;HIF-2a inh conf=68*;HIF-1a cs=105*
Cc1ccc(S(=O)(=O)N2[C@@H](c3ccc(Cl)cc3)C(C(=O)O)=C[C@H]2CC2CCCC2)cc1	12	29	12	7	15	6	/
C#CCOCCOCCOCCNc1nc(N2CCN(C(=O)[C@H](Cc3cc4ccccc4[nH]3)n3cc([C@@H](N)CC(C)C)nn3)CC2)nc(N2CCN(C(=O)[C@H](Cc3cc4ccccc4[nH]3)n3cc([C@@H](N)CC(C)C)nn3)CC2)n1	-6	2	13	9	-1	11	/
Cc1ccc(-c2ccc(CN3C(C)C(=O)N(Cc4cn(CC5CCCCC5)nn4)CCS3(=O)=O)cc2)cc1 (stereo unspecified)	76*	-9	-35	-2	12	-24	40
CS(=O)(=O)c1ncc(Cl)c(C(=O)Nc2ccc(OC(F)F)cc2)n1	90*	57*	92*	70*	102*	-37	88*	Mdm2-MdmX confirm=103*;HIF-2a inh conf=98*;HIF-1a cs=100*
NC(CCc1ccccc1)c1csc(Nc2ccc(C(=O)NCCO)cc2)n1 (stereo unspecified)	-75	10	0	-24	27	26	/
COC(=O)C(C)Sc1nnc(Cc2cc(=O)[nH]c(=O)[nH]2)n1-c1cc(C)ccc1C (stereo unspecified)	-4	-3	14	12	2	-11	/
CN(CCC#N)C(=O)COC(=O)/C=C/c1cccs1	17	1	12	8	7	-3	/
C[C@H](CO)N1C[C@H](C)[C@@H](CN(C)C(=O)Nc2ccc3c(c2)OCO3)Oc2c(NC(=O)Nc3ccc(C(F)(F)F)cc3)cccc2C1=O	80*	18	-20	24	60*	-18	91*
O=C(NCCOc1ccccc1F)c1cccc(S(=O)(=O)N2CCN(c3ccccc3)CC2)c1	3	19	4	9	19	-11	/
O=CNc1cc(-c2ccc(C(=O)NC3CC3)cc2)cn2c(-c3ccc(F)c(Cl)c3)cnc12	3	5	-149	34	28	-8	/
COc1ccc2[nH]c(=O)c3c(c2c1)OC(C)(C)C=C3	86*	-5	22	-5	37	-7	98*	Mdm2-MdmX confirm=98*
C[C@@H]1CC=C[C@H]2[C@H]1C(=O)N(Cc1ccccc1)[C@H]2c1ccc2ccccc2c1Br	74*	16	42*	17	33	-35	54*	HIF-2a inh conf=23;HIF-1a cs=72*
COc1cc(/C=C/C(=O)c2ccc(O)cc2)ccc1OCC#N	65*	-1	51*	71*	97*	-17	-5	HIF-2a inh conf=-13;HIF-1a cs=100*
CCCN1C(=O)C(=O)c2cc(C)ccc21	-1	-14	3	-4	-4	5	/
CN(C(=O)c1ccccc1OCc1ccc(Cl)cc1)c1ccccc1	0	-4	4	-10	32	-1	/
CCCCc1ccc(NC(=S)Nc2ccc(Nc3ccc(OC)cc3)cc2)cc1	52*	36	-25	-7	7	-19	0
O=C(CSc1nc(-c2ccccc2)cc(=O)[nH]1)Nc1ccccc1	-3	-11	6	10	2	-2	/
CCOC(=O)COc1ccc2ccccc2c1/C=C/[N+](=O)[O-]	62*	20	90*	32	107*	-23	107*	HIF-2a inh conf=86*;HIF-1a cs=104*
CCOC(=O)c1ccc(-n2[nH]c(-c3ccccc3)cc2=O)cc1	64*	16	-19	10	-22	-48	76*
O=C(/C=C/c1cccc([N+](=O)[O-])c1)n1cnc2ccccc21	82*	20	28	103*	100*	-3	67*
CCN(CCN1CCCC1)C(=O)C1CCC(=O)N(CCCN2CCOCC2)C1 (stereo unspecified)	-2	-22	11	-4	3	21	/
CC1(C)O[C@@H]2C[C@H]3[C@@H]4C[C@H](F)C5=CC(=O)CC[C@]5(C)[C@H]4[C@@H](O)C[C@]3(C)[C@]2(C(=O)CO)O1	74*	19	27	-31	-8	-14	17
NC(=O)NC(=O)COC(=O)/C=C/c1cccc(Br)c1	-11	4	6	-5	6	11	/
SMILES	CF NFkB block	TROY signal inh	HIF-2a block	TWEAK Fn14 block	Peg3 promoter	KKLEB cytotox	CF NFkB inh conf	others
O=S(=O)(Oc1ccccc1)c1cccnc1	-18	2	5	7	8	4	/
Cc1cc(Sc2nnc(N)s2)c2ccccc2n1	89*	37	41*	90*	7	-27	-7	HIF-2a inh conf=32;HIF-1a cs=1
CC(C)NC(=O)Cn1nnc(-c2cccc(NC(=O)c3ccccc3F)c2)n1	7	-8	1	0	-5	3	/
O=C(Cn1ncc(Cl)c(Cl)c1=O)c1ccc2c(c1)OCCO2	79*	23	81*	101*	90*	-38	-2	Mdm2-MdmX confirm=103*;HIF-2a inh conf=40;HIF-1a cs=103*
CS(=O)(=O)c1ccc(C(=O)OCC(=O)NC23CC4CC(CC(C4)C2)C3)cc1[N+](=O)[O-]	61*	73*	92*	102*	100*	-16	35	HIF-2a inh conf=64*;HIF-1a cs=94*
CN(c1ncnc(N)c1[N+](=O)[O-])C1CCCCC1	84*	52*	19	81*	31	-1	93*	Mdm2-MdmX confirm=87*
Cn1c(N)c(C(=O)COC(=O)c2ccccc2C(=O)c2ccc(Cl)c([N+](=O)[O-])c2)c(=O)n(C)c1=O	65*	65*	71*	88*	96*	-19	34	HIF-2a inh conf=32;HIF-1a cs=93*
Cc1nnc(SCC(=O)Nc2nc(-c3ccccc3)cs2)n1N	-5	-5	-35	14	-23	2	/
COc1c(C)cccc1C(=O)Nc1ccc(N2CCN(C(=O)c3ccccc3C)CC2)cc1	1	18	-4	-1	33	13	/
COc1cccc(C(=O)NC2=NCCS2)c1	5	-20	-62	48	-108	0	/
CCOC(=O)C(=Cc1ccc(-n2cncn2)cc1)C(=O)OCC	75*	63*	94*	101*	104*	-8	22	HIF-2a inh conf=90*;HIF-1a cs=106*
O=C(Nc1ccc2nc3n(c(=O)c2c1)CCCCC3)c1cc([N+](=O)[O-])ccc1F	71*	85*	46*	97*	108*	-46	12	HIF-2a inh conf=20;HIF-1a cs=105*
CCCc1cc(-c2[nH]ncc2-c2ccc3c(c2)OCCCO3)c(O)cc1O	50*	44	46*	48	69*	-5	68*	HIF-2a inh conf=30;HIF-1a cs=81*
N/C(=N\OC(=O)c1ccc(Cl)cc1)c1ccc(Cl)cc1	-14	-51	-274	-6	-338	8	/
